Screens from PubChem.
This is a sample that favours compounds with a hit; in the whole collection about 19% have one here.
TDP1 cell CPT: growth inhibition of DT40 Tdp1-/-;hTDP1 cells with camptothecin (screen for TDP1 inhibitors); 420,000 tested, 12% active; Potency, µM (highest dose often 46.2 µM), for the others: at the top dose activity change, negative = growth inhibition, usual class: inhibitors; chicken DT40 Tdp1-/-;hTDP1 cells + 20 nM CPT, ATP luminescence, 48 h; note: potency is the fitted concentration of half-maximal effect; nearly all actives have a fitted effect of over 55% in size
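Chicken DT40 Tdp1-/- cells complemented with human TDP1, 400 cells/well, exposed to compounds plus 20 nM camptothecin for at least 48 h at 37 C; viability read as ATP content by CellTiter-Glo luminescence.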
IL1B secr inh: inhibitors of inflammasome signaling (IL-1 beta secretion) | AID 743279 | 360,000 tested, 4.7% active | activity change, % at 57.5 µM | THP-1 LPS/ATP IL-1B secretion, AlphaLISA, 16 h; active compounds read low; in the data active = activity change below about -50%; inconclusive = mostly about -30% to -49%
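THP-1 cells pretreated 1 hr with compounds (up to 57.5 uM final), then stimulated with LPS (250 ng/mL final) plus ATP (1.25 mM final); secreted IL-1B measured by AlphaLISA after 16 hr, decreased signal indicating inhibition.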
TDP1 cell noCPT: qHTS for Inhibitors of human tyrosyl-DNA phosphodiesterase 1 (TDP1): qHTS in cells in absence of CPT. DT40 Tdp1-/- hTDP1 cells, no CPT, ATP luminescence, 48 h. 420,000 tested, 15% active. Potency, µM (doses to about 46.2 µM), for the others: at the highest dose activity change, negative = growth inhibition, usual class: inhibitors; note: potency is the fitted concentration of half-maximal effect; nearly all actives have a fitted effect of over 55% in size
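A cellular qHTS used chicken DT40 cells lacking endogenous Tdp1 but carrying stably transfected human TDP1. Compounds were applied without camptothecin, and cell growth kinetics were judged by ATP-dependent luminescence after ≥48 hr.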
HT1080 IDH1KD tx: kills HT-1080 cells with IDH1 knockdown; Potency, µM (doses to about 46.1 µM), for the others: at the highest dose activity, negative = toxicity, actives largely listed as cytotoxic; AID 686971; HT-1080 IDH1 knockdown viability, ATP luminescence, 48 h; 360,000 tested, 2% active;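 note: potency is the fitted concentration of half-maximal effect; 0% = DMSO wells and -100% = cell-free medium wells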
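CellTiter-Glo luminescence after 48 h compound exposure at 37 degrees C of IDH1-knockdown HT-1080 cells in 5% FBS RPMI. %Activity scaled between DMSO wells and cell-free media wells, with curves fitted and assigned curve classes.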
HT1080NT lethal: kills 2HG-producing HT-1080-NT fibrosarcoma cells; HT-1080-NT fibrosarcoma viability, CellTiter-Glo ATP luminescence, 48 h; Potency, µM (highest dose often 46.1 µM), for inactives: at the highest dose activity, negative = less viability, hits mostly cytotoxic; 360,000 tested, 1.6% active; AID 686970;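 note: NT is the 2HG producing partner of a matched IDH1 knockdown line; potency is the fitted concentration of half-maximal effect; 0% = DMSO-treated cells and -100% = media-only wells without cells; nearly all actives have a fitted effect of over 55% in size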
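Viability of the 2HG-overproducing fibrosarcoma line after 48 hours of compound exposure at 37 degrees C was determined by luminescence with CellTiter-Glo, and concentration-effect curves were then fitted and categorized.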
The depositor's hits bear a star; [ ] = dose if it differs, or a comment. Unless noted, calls come from the whole dose curve; as a rule, active = well fitted curve in the direction sought with a large enough effect; inconclusive = small, poorly fitted or top-dose-only effect, or another doubt; inactive = no such curve, though single readings can be large; an effect the other way counts as inactive or inconclusive. Unless noted, % is set by controls: 0 for no effect and ±100 for the full control effect.

For Cc1cc(N2CCN(C)CC2)nc2ccc(NC(=O)Nc3cccc(Cl)c3)cc12 the results were TDP1 cell CPT 8.2µM* and TDP1 cell noCPT 4.6µM*.
Cc1ccc(NC(=O)C(C)c2ccc(-c3ccccc3)c(F)c2)cc1 (stereo unspecified) was read as TDP1 cell CPT inconclusive, IL1B secr inh -9, TDP1 cell noCPT 7.3µM*, HT1080 IDH1KD tx 13µM* and HT1080NT lethal 16µM*.
COc1ccc2cc3c(N)nn(C(=O)Cc4ccccc4OC)c3nc2c1 was read as TDP1 cell CPT 9.2µM*, IL1B secr inh -60*, TDP1 cell noCPT 9.2µM*, HT1080 IDH1KD tx -17% and HT1080NT lethal -14%.
Cc1cccc(N(CC(=O)NCc2ccc(F)cc2)C(=O)c2ccco2)c1 was read as TDP1 cell CPT -1%, IL1B secr inh -18, TDP1 cell noCPT -16%, HT1080 IDH1KD tx 7% and HT1080NT lethal -6%.
For CC(=O)Nc1ccc(N=Cc2c(O)c3ccccc3oc2=O)cc1 the results were TDP1 cell CPT 21µM*, IL1B secr inh -5, TDP1 cell noCPT -11%, HT1080 IDH1KD tx -5% and HT1080NT lethal 0%.
`CC1c2cc3c(cc2CCN1C(=O)c1ccc(C(F)(F)F)cc1)OCCCO3` (stereo unspecified) gave TDP1 cell CPT inconclusive, IL1B secr inh -3, TDP1 cell noCPT inconclusive, HT1080 IDH1KD tx -5% and HT1080NT lethal -9%.
For CN(CCOc1ccccc1)C(=O)c1cc(S(=O)(=O)N2CCOCC2)c(Cl)cc1Cl the results were TDP1 cell CPT 18µM*, IL1B secr inh -8, TDP1 cell noCPT inconclusive, HT1080 IDH1KD tx -15% and HT1080NT lethal -11%.
For Cc1ccc(C)c(N2CCN(C(=O)c3cnn(C(C)(C)C)c3C3CCN(C(=O)OC(C)(C)C)CC3)CC2)c1 the results were TDP1 cell CPT 18µM* and TDP1 cell noCPT inconclusive.
Screening COc1ccc(Cl)cc1NC(=O)CSc1nnc(Cc2ccc(C)cc2)c(=O)[nH]1 returned TDP1 cell CPT -10%, IL1B secr inh 20, TDP1 cell noCPT inconclusive, HT1080 IDH1KD tx 2% and HT1080NT lethal -1%.
C=CCC[C@H](CCCCC)OC(=O)/C=C/[C@H](O)[C@@H](O)C[C@H](O)CC=C was read as TDP1 cell CPT inconclusive, IL1B secr inh -21, TDP1 cell noCPT 26µM*, HT1080 IDH1KD tx -29% and HT1080NT lethal -21%.
`Cc1ccc(NC(=O)CN(C)Cc2nc3ccccc3c(=O)[nH]2)c(Br)c1` gave TDP1 cell CPT -46%, IL1B secr inh inconclusive, TDP1 cell noCPT 21µM*, HT1080 IDH1KD tx -2%[9.24 µM] and HT1080NT lethal -6%.
Screening Cc1ccc(S(=O)(=O)Nc2ccccc2-c2ccccc2NS(=O)(=O)c2ccc(C)cc2)cc1 returned TDP1 cell CPT inconclusive, IL1B secr inh 7, TDP1 cell noCPT inconclusive, HT1080 IDH1KD tx inconclusive and HT1080NT lethal inconclusive.
For C#CCOCCOCCOCCNc1nc(N2CCN(C(=O)CCCCCCCCCCNC(=O)Cn3cc(C[C@@H](C)O)nn3)CC2)nc(N2CCN(C(=O)CCCCCCCCCCNC(=O)[C@H](CCCCN)n3cc(CCCC(=O)O)nn3)CC2)n1 the results were TDP1 cell CPT inconclusive, IL1B secr inh inconclusive, TDP1 cell noCPT 1%, HT1080 IDH1KD tx 2% and HT1080NT lethal 24%.
For CCOC(=O)C1=C(COC(=O)C(CC)c2ccccc2)NC(=O)NC1C (stereo unspecified) the results were TDP1 cell CPT -19%, IL1B secr inh 22, TDP1 cell noCPT -4%, HT1080 IDH1KD tx -1% and HT1080NT lethal 0%.
Screening CC(C)Oc1ccc(F)cc1-c1cc(C(=O)NCc2cc(C(F)(F)F)cc(C(F)(F)F)c2)[nH]n1 returned TDP1 cell CPT 18µM*, IL1B secr inh inconclusive, TDP1 cell noCPT 21µM*, HT1080 IDH1KD tx inconclusive and HT1080NT lethal inconclusive.
Screening Cc1cc(O)c(C(C)C)cc1N=Nc1ccccc1C(=O)O returned TDP1 cell CPT -11%, IL1B secr inh 19, TDP1 cell noCPT inconclusive, HT1080 IDH1KD tx inconclusive and HT1080NT lethal inconclusive.
For COc1ccc([C@H]2CC(=O)C[C@@H](CCn3cc(-c4ccc(F)cc4)nn3)O2)cc1 the results were TDP1 cell CPT -4%, IL1B secr inh 156, TDP1 cell noCPT -14%, HT1080 IDH1KD tx 2% and HT1080NT lethal 4%.
Screening Cc1ccc(C)c(N2CCN(CCCNC(=O)c3ccc4nc(CCc5ccccc5)oc4c3)CC2)c1 returned TDP1 cell CPT 3.7µM* and TDP1 cell noCPT 4.1µM*.
For CC1=NN(C(N)=S)C(=O)C1N=Nc1ccc(O)cc1 (stereo unspecified) the results were TDP1 cell CPT -20%, IL1B secr inh 49, TDP1 cell noCPT 26µM*, HT1080 IDH1KD tx -22% and HT1080NT lethal -14%.
For Cc1[nH]c2ccccc2c1CC#N the results were TDP1 cell CPT inconclusive, IL1B secr inh 18, TDP1 cell noCPT -11%, HT1080 IDH1KD tx 22% and HT1080NT lethal -5%.
For CCOC(=O)C(=O)Nc1c(C(=O)Nc2cccc(F)c2)oc2ccccc12 the results were TDP1 cell CPT -5% and TDP1 cell noCPT -14%.
CCC(C)N1C(=O)S/C(=C/c2ccc3c(c2)n(C)c(=O)n3C)C1=O (stereo unspecified) was read as TDP1 cell CPT 23µM*, IL1B secr inh 0, TDP1 cell noCPT 23µM*, HT1080 IDH1KD tx -27% and HT1080NT lethal -24%.
For Cc1ccc(Cn2ccsc2=NC(=O)COC(=O)C(C)C)cc1 the results were TDP1 cell CPT 15µM*, IL1B secr inh -10, TDP1 cell noCPT 8.2µM*, HT1080 IDH1KD tx inconclusive and HT1080NT lethal -27%.
Screening Cc1ccc(C)c(S(=O)(=O)NCCc2csc(-c3ccc(Cl)cc3)n2)c1 returned TDP1 cell CPT 29µM* and TDP1 cell noCPT 16µM*.
`O=C(NCC1CCCO1)c1ccccc1NS(=O)(=O)c1cc([N+](=O)[O-])ccc1Cl` (stereo unspecified) gave TDP1 cell CPT 15µM*, IL1B secr inh 32, TDP1 cell noCPT inconclusive, HT1080 IDH1KD tx -7% and HT1080NT lethal -11%.
COc1ccc(-c2noc(CCC(=O)N3CCN(Cc4ccccc4)CC3)n2)cc1 was read as TDP1 cell CPT -28%, IL1B secr inh -7, TDP1 cell noCPT inconclusive, HT1080 IDH1KD tx 1% and HT1080NT lethal -1%.
Screening CC(OC(=O)c1ccc(Cl)nc1)C(=O)Nc1ccc2c(c1)OCO2 (stereo unspecified) returned TDP1 cell CPT inconclusive, IL1B secr inh 11, TDP1 cell noCPT inconclusive, HT1080 IDH1KD tx -8% and HT1080NT lethal 2%.
`COc1ccc(OCCC(=O)OCC(=O)Nc2cccc(S(=O)(=O)N3CCCCC3)c2)cc1` gave TDP1 cell CPT inconclusive, IL1B secr inh -96*, TDP1 cell noCPT inconclusive, HT1080 IDH1KD tx inconclusive and HT1080NT lethal -11%.
